In the library only some 4% were active in any assay of this set; here they are far more common.
CF NFkB inh: inhibitors of cystic fibrosis induced NF-kB; KKLEB NF-kB-GFP reporter, PAF-induced, GFP fluorescence overnight; inhibition, % at 5 µM; hit rate 0.86% among 360,000;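 active means at least 50% inhibition at 5 µM, scaled per plate between neutral and stimulator controls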;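 further: PAF is a Pseudomonas aeruginosa culture filtrate used as stimulus; plate controls were PAF-stimulated DMSO wells for no effect and unstimulated DMSO wells for full effect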
HIF-2a inh: blocks HIF-2a reporter activity | 786-0 RCC cells HIF-2a reporter, luciferase luminescence, overnight | inhibition, % at 18.8 µM | hit rate 0.72% among 360,000 | AID 624352;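 active means inhibition of the luminescence signal of 40% or more relative to plate controls, in a single-dose primary screen at 18.75 µM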
TROY signal inh: TROY signaling inhibition; Q293 LMP1-TROYcd NF-kB luciferase reporter, 4 h; inhibition, % at 10 µM; hit rate 0.98% among 360,000;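 active means compounds whose plate-normalised and pattern-corrected inhibition of the luciferase reporter signal at the single screening dose is 50% or more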
KKLEB cytotox: CF airway cell cytotoxicity counter-screen; AID 602141; activity change (cytotoxicity), % at 5 µM; hit rate 0.36% among 360,000; KKLEB CF airway cells viability, ATPlite luminescence, overnight; stronger effect = lower value; cells stimulated with P. aeruginosa culture filtrate;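 active means corrected activity change at or below -50% at 5 µM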
Peg3 promoter: Peg3 promoter activity inhibition | HeLa PEG-Prom luciferase reporter, luminescence, overnight | inhibition, % at 20 µM | hit rate 1.7% among 360,000 | AID 588405;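 active means inhibition of at least 50% at 20 µM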
TWEAK-Fn14 inh: TWEAK-Fn14 signaling inhibition; TWEAK-stimulated Fn14 reporter cells, luciferase luminescence, 8 h; inhibition, % at 10 µM; hit rate 2% among 360,000; AID 1159606; in the data active means inhibition above about 50%
Active calls of the source: *; . = no result given.

SMILES	CF NFkB inh	HIF-2a inh	TROY signal inh	KKLEB cytotox	Peg3 promoter	TWEAK-Fn14 inh
CS(=O)(=O)N(CC(=O)NCCc1ccccc1)c1cccc([N+](=O)[O-])c1	-8.5	-32.9	-2.1	-1.5	-26.3	-5.0
COc1ccc(CC(=O)NNC(=O)c2cc(C)[nH]n2)cc1	-17.4	13.5	-10.0	6.0	62.4*	3.9
COC(=O)C1=C(C)N(Cc2ccccc2)C(=NCc2cccc(Cl)c2)N[C@H]1c1cccc(F)c1	60.0*	2.4	7.2	-53.1*	103.6*	-20.3
Cc1ccc(C(=O)NC(=S)Nc2cccnc2Cl)cc1	-30.7	-156.2	43.8	16.3	-380.0	73.0*
COc1ccc(C)cc1Nc1n[n+](-c2ccccc2)c(-c2c(OC)ccc3ccccc23)s1	38.1	-26.5	46.9	-5.9	56.5*	57.9*
Cc1nccn1CC(O)Cn1c2ccccc2c2ccccc21 (configuration not stated)	-1.0	21.9	.	-0.1	4.4	83.8*
COc1ccc(C(CCNCc2ccc(OC(C)C)cc2)C(C)C)cc1 (configuration not stated)	2.3	-1.6	-21.0	-9.5	49.2	-5.7
O=C(OCC(=O)N1CCN(C(=O)c2ccco2)CC1)c1cc(-c2ccc(F)cc2)nc2ccccc12	-17.0	-15.1	1.9	2.3	1.4	52.1*
O=C1c2ccccc2C(=O)N1Nc1ccccc1	-2.6	16.1	-9.0	2.9	2.6	-13.2
COc1ccc(CN2CCOCC2)cc1OC	-3.9	3.3	.	4.9	13.2	98.5*
O=C(Cc1csc(Nc2nc(=S)[nH]c3ccccc23)n1)N1CCN(c2cccc(C(F)(F)F)c2)CC1	11.7	18.7	18.5	-14.6	80.1*	17.5
COc1ccccc1CNC(=O)C1CCCN(S(=O)(=O)c2cccc3nonc23)C1 (configuration not stated)	10.3	4.0	-30.9	-6.4	6.0	7.9
CSc1nc(=O)[nH]nc1Sc1ccccc1	10.0	-0.3	10.0	3.4	8.2	9.6
COc1cc([N+](=O)[O-])cc(/C=N/NC(=O)C(C)Nc2cccc3ccccc23)c1O (configuration not stated)	12.2	4.7	57.2*	-2.5	30.9	86.9*
c1ccc(-c2cc3c(N4CCN(c5ccccc5)CC4)ncnc3s2)cc1	8.4	-52.9	27.0	9.6	4.3	42.5
Cc1cc(Cl)ccc1N(CC(=O)N=Nc1c(O)[nH]c2ccccc12)S(C)(=O)=O	-2.4	13.6	-11.1	5.1	20.3	2.3
O=C(Nc1ccc2c(c1)CCC2)c1cc(S(=O)(=O)Nc2ccc(F)cc2)c(Cl)cc1Cl	-7.3	-42.9	37.1	10.0	1.6	52.3*
CCOC(=O)C1=C(c2ccccc2)NC(=O)NC1c1ccc(O)c(Cl)c1 (configuration not stated)	-6.9	25.2	8.2	20.0	28.1	72.8*
Cc1csc(NC(=O)c2cc3c(s2)CCCC3)n1	-5.2	-3.3	34.7	-28.7	-39.9	71.1*
COc1ccc(S(=O)(=O)N2CCN(C(=S)Nc3ccc(S(N)(=O)=O)cc3)CC2)cc1	-24.9	15.4	-12.7	26.8	8.0	3.3
COc1ccc(N2C(=O)CC(Sc3nnnn3-c3ccc(F)cc3)C2=O)cc1 (configuration not stated)	27.2	-0.2	-6.5	-2.4	114.5*	-11.5
Cc1ccc(NC(=O)CS(=O)c2ccccc2N)c(C)c1 (configuration not stated)	-3.8	-215.4	-39.8	12.2	-265.1	7.0
CCCCn1c(N)c(N(CC(C)C)C(=O)c2cccc(S(=O)(=O)N3CCN(C)CC3)c2)c(=O)[nH]c1=O	-20.7	2.5	-5.7	1.8	-17.4	2.5
COc1ccc(C(=O)/C=C/c2cccc(OCc3ccccc3)c2)cc1CSCC(=O)O	-9.4	19.9	25.9	-18.1	74.9*	7.5
CCN(CC)c1ccc(/C=C2\SC(=O)N(C(C)C)C2=O)o1	-19.1	-17.9	1.3	12.6	89.1*	38.1
SMILES	CF NFkB inh	HIF-2a inh	TROY signal inh	KKLEB cytotox	Peg3 promoter	TWEAK-Fn14 inh
Cc1cccc(NC(=O)CSc2cc(C(=O)c3nccn3C)c3ccccc3n2)c1	39.5	-11.2	3.9	-53.8*	19.2	-4.9
CCCN1CCC(N2CCCC(C(=O)O)C2)CC1 (configuration not stated)	5.2	37.2	40.9	13.0	37.4	61.4*
Cc1sc(NC(=O)C2=COCCO2)nc1-c1ccc(Cl)cc1	28.8	-97.8	-63.7	-12.6	-118.5	1.6
COC(=O)/C=C/C(=O)Nc1cccc(C(F)(F)F)c1	26.9	-7.4	-5.8	-44.9	34.0	51.4*
N#CC1C=Cc2ccccc2N1C(=O)c1ccccc1 (configuration not stated)	-15.1	10.9	-11.7	12.6	8.9	6.5
CCn1nc(C)cc1C(=O)N1CCCC(C(=O)c2ccc(OC)cc2C)C1 (configuration not stated)	7.1	-4.3	-0.7	-12.0	14.7	-4.2
Cc1ccc(S(=O)(=O)N2CCOCC2)cc1C(=O)OCC(=O)NC1CCCC1	5.1	6.3	-7.6	-18.1	-3.7	4.8
C=CCOc1ccc(C(=O)/C=C2/C(=O)Nc3ccccc32)cc1	10.6	5.4	-23.2	-15.8	24.7	-2.3
CC(C)(C)c1ccc(CC(=O)N2CCC2(C)C(=O)NS(=O)(=O)c2ccc(C#N)cc2)cc1 (configuration not stated)	3.2	2.4	-4.3	24.4	6.2	12.6
O=C(CSc1ccc(Br)cc1)NCC(c1ccco1)N1CCCCC1 (configuration not stated)	37.1	-5.2	-0.2	-21.8	3.2	-0.8
O=C1CC2(CCN(C(=O)C(=O)c3c[nH]c4ccccc34)CC2)Oc2ccccc21	84.4*	5.1	-16.1	-100.0*	-17.8	7.5
Nc1nc(N)c2cc(S(=O)(=O)c3cccc(C(F)(F)F)c3)ccc2n1	27.4	28.9	22.2	-19.4	22.4	18.4
C(=Cc1nc2ccccc2o1)c1ccc2c(c1)OCO2	-39.1	-2.8	57.5*	-41.9	-34.1	86.1*
COc1cc(OC)cc(-c2sc3ccc(OC)cc3c2-c2ccc(OCCN3CCCCC3)cc2)c1	68.6*	-22.6	9.6	-75.0*	90.4*	-29.9
CC(C)NC(=O)c1cnc(N2CCN(c3ccccn3)CC2)c2ccccc12	-11.1	5.5	-20.3	16.7	21.4	26.8
Cc1ccc(NC(=O)c2csc(-c3ccccc3)c2C)cc1	7.4	18.3	74.5*	-53.9*	29.7	81.0*
O=C1CN(C(=O)CN2CCN(S(=O)(=O)c3ccccc3F)CC2)c2ccccc2N1	-30.8	6.4	-15.9	0.4	-0.8	5.9
CCC(C)c1ccc(NC(=O)Nc2cnccn2)cc1 (configuration not stated)	25.5	-235.7	-53.7	-10.6	-207.1	-9.1
COc1cc(/C=C/C(=O)N2CCN(C(=O)/C=C/c3cc(OC)c(OC)c(OC)c3)CC2)cc(OC)c1OC	-12.8	11.9	-3.3	-0.6	-14.9	3.2
